The panel holds about 83,000 compounds, 20% with a hit somewhere; the sample as a whole holds those more often.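 For each line, cells grew in 96-well plates with the test compound present at a single concentration for 48 hours.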 Activity calls are given as the source filed them. The calls were made as follows: active = growth percent below 10; inactive = the rest.
Legend:
Assay in all cases: NCI-60 one-dose screen, 48 h (100 = growth as untreated, 0 = no growth, -100 = all killed)
Conditions in all cases: 10 µM unless noted
MOLT-4 leukemia = test system: MOLT-4 leukemia
SR leukemia = test system: SR leukemia
RPMI-8226 leukemia = test system: RPMI-8226 leukemia
OVCAR-8 ovarian = test system: OVCAR-8 ovarian
OVCAR-5 ovarian = test system: OVCAR-5 ovarian
OVCAR-4 ovarian = test system: OVCAR-4 ovarian
SK-OV-3 ovarian = test system: SK-OV-3 ovarian
IGROV1 ovarian = test system: IGROV1 ovarian
OVCAR-3 ovarian = test system: OVCAR-3 ovarian
HS 578T breast = test system: HS 578T breast
NCI/ADR-RES ovarian = test system: NCI/ADR-RES ovarian
BT-549 breast = test system: BT-549 breast
MDA-MB-435 melanoma = test system: MDA-MB-435 melanoma
SW-620 colon = test system: SW-620 colon
MCF7 breast = test system: MCF7 breast
HCT-116 colon = test system: HCT-116 colon
HCC-2998 colon = test system: HCC-2998 colon
KM12 colon = test system: KM12 colon
T-47D breast = test system: T-47D breast

Measured: growth

COC(=O)[C@H](Cc1ccccc1)NC(=O)c1csc([C@@H](C[C@H](C(C)C)N(C)C(=O)[C@@H](NC(=O)[C@H]2CCCN2C)C2CC2)OC(C)=O)n1
active: MOLT-4 leukemia 5.46% | SR leukemia 6.34% | OVCAR-3 ovarian -3.48% | MDA-MB-435 melanoma -31.2% | HCT-116 colon -2.44%
inactive: RPMI-8226 leukemia 10.9% | OVCAR-8 ovarian 27.3% | OVCAR-5 ovarian 36.1% | OVCAR-4 ovarian 59.5% | SK-OV-3 ovarian 52.8% | IGROV1 ovarian 39.1% | HS 578T breast 14.6% | NCI/ADR-RES ovarian 53.3% | BT-549 breast 20.6% | SW-620 colon 24.5% | MCF7 breast 20.4% | HCC-2998 colon 27.8% | KM12 colon 12.6%

C/C(=C\c1ccn(-c2ccc(N)c(F)c2)n1)[C@@H]1C[C@@H]2O[C@]2(C)CCC[C@H](C)[C@H](O)[C@@H](C)C(=O)C(C)(C)[C@@H](O)CC(=O)O1
inactive: OVCAR-8 ovarian 24.7% | OVCAR-5 ovarian 19.4% | OVCAR-4 ovarian 52.2% | SK-OV-3 ovarian 50.7% | IGROV1 ovarian 34% | BT-549 breast 12.2% | SW-620 colon 44.7% | MCF7 breast 16.3% | HCT-116 colon 10.7% | KM12 colon 12.5%
active: MOLT-4 leukemia 6.16% | SR leukemia 9.07% | RPMI-8226 leukemia 8.95% | OVCAR-3 ovarian 2.8% | HS 578T breast 2.63% | NCI/ADR-RES ovarian -3.5% | MDA-MB-435 melanoma -41.1% | HCC-2998 colon 4.73%

C[C@@H]1CCC2[C@@H](C)[C@H](OC(=O)CCC(=O)NCCNC(=O)Cc3cc(=O)oc4cc(N(C)C)ccc34)O[C@@H]3O[C@]4(C)CC[C@@H]1C23OO4 (some centres undefined)
inactive: MOLT-4 leukemia 31.3% | RPMI-8226 leukemia 15.1% | OVCAR-8 ovarian 23.8% | OVCAR-5 ovarian 49% | OVCAR-4 ovarian 49.1% | SK-OV-3 ovarian 92.3% | IGROV1 ovarian 55% | OVCAR-3 ovarian 37.7% | HS 578T breast 49.5% | NCI/ADR-RES ovarian 16.6% | T-47D breast 41% | MDA-MB-435 melanoma 19.2% | SW-620 colon 25.3% | HCT-116 colon 10.1% | HCC-2998 colon 50.2% | KM12 colon 22.2%
active: SR leukemia -16.8%

COC(=O)[C@@H](NC(=O)c1cn(CCC2CCCCC2)c2ccccc12)C(C)(C)C
inactive: MOLT-4 leukemia 64.3% | SR leukemia 61.3% | RPMI-8226 leukemia 64.9% | OVCAR-8 ovarian 77.7% | OVCAR-5 ovarian 82% | OVCAR-4 ovarian 68.7% | SK-OV-3 ovarian 79.2% | IGROV1 ovarian 62.3% | OVCAR-3 ovarian 77.4% | HS 578T breast 83.9% | NCI/ADR-RES ovarian 73.6% | BT-549 breast 84.1% | MDA-MB-435 melanoma 83.3% | SW-620 colon 86.3% | MCF7 breast 75% | HCT-116 colon 64.2% | HCC-2998 colon 86.3% | KM12 colon 69.8%

COP(=O)(OC)C(O)c1ccc(Cl)cc1 (centres undefined)
inactive: MOLT-4 leukemia 119% | SR leukemia 96.1% | RPMI-8226 leukemia 104% | OVCAR-8 ovarian 108% | OVCAR-5 ovarian 112% | OVCAR-4 ovarian 104% | SK-OV-3 ovarian 111% | IGROV1 ovarian 103% | OVCAR-3 ovarian 94.7% | HS 578T breast 94.1% | NCI/ADR-RES ovarian 96.9% | BT-549 breast 94.1% | MDA-MB-435 melanoma 100% | SW-620 colon 101% | MCF7 breast 98.4% | HCT-116 colon 94.7% | HCC-2998 colon 98.9% | KM12 colon 90%

COc1ccc(/C=C\c2cc(OC)c(OC)c(OC)c2)cc1OCC(=O)Nc1nc2ccc(OC(F)(F)F)cc2s1
inactive: MOLT-4 leukemia 13.2% | SR leukemia 31.5% | RPMI-8226 leukemia 22.8% | OVCAR-8 ovarian 43.2% | OVCAR-5 ovarian 112% | OVCAR-4 ovarian 64.4% | SK-OV-3 ovarian 48.4% | IGROV1 ovarian 30.3% | HS 578T breast 12.5% | T-47D breast 22.4% | SW-620 colon 25.1% | MCF7 breast 24.3% | HCT-116 colon 19.5% | KM12 colon 19.2%
active: OVCAR-3 ovarian -30.7% | NCI/ADR-RES ovarian -7.34% | MDA-MB-435 melanoma -30.2%

O=C(CCCCCCC(=O)Nc1ccc(N(CCCl)CCCl)cc1)NO
active: MCF7 breast 9.37%
inactive: MOLT-4 leukemia 19.5% | SR leukemia 12.2% | RPMI-8226 leukemia 49.1% | OVCAR-8 ovarian 19.3% | OVCAR-5 ovarian 53.7% | OVCAR-4 ovarian 44.9% | SK-OV-3 ovarian 26.3% | IGROV1 ovarian 59.2% | OVCAR-3 ovarian 41.7% | HS 578T breast 71.7% | NCI/ADR-RES ovarian 64.6% | BT-549 breast 58.9% | MDA-MB-435 melanoma 45.1% | SW-620 colon 33.2% | HCT-116 colon 36.1% | HCC-2998 colon 52.1% | KM12 colon 63%

O=P(Oc1ccc(Cl)cc1)(N1CC1)N1CC1
inactive: MOLT-4 leukemia 84.8% | SR leukemia 77.8% | RPMI-8226 leukemia 88.6% | OVCAR-8 ovarian 89.3% | OVCAR-5 ovarian 117% | OVCAR-4 ovarian 97.3% | SK-OV-3 ovarian 104% | IGROV1 ovarian 89.1% | OVCAR-3 ovarian 109% | HS 578T breast 103% | NCI/ADR-RES ovarian 101% | BT-549 breast 92.8% | MDA-MB-435 melanoma 109% | SW-620 colon 89.3% | MCF7 breast 67.4% | HCT-116 colon 84% | HCC-2998 colon 88.5% | KM12 colon 110%

C[C@]12CC[C@H]3[C@@H](CC[C@]4(O)C[C@@H](O[C@@H]5O[C@H](CO)[C@@H](O[C@@H]6OC[C@@H](O)[C@H](O)[C@H]6O)[C@H](O)[C@H]5O)CC[C@]34C=O)[C@@]1(O)CC[C@@H]2C1=CC(=O)OC1
inactive: RPMI-8226 leukemia 10% | OVCAR-5 ovarian 31.1% | IGROV1 ovarian 18.6% | MDA-MB-435 melanoma 16.9% | HCC-2998 colon 38.8% | KM12 colon 16.9%
active: MOLT-4 leukemia -36.3% | SR leukemia -31.7% | OVCAR-8 ovarian 2.06% | OVCAR-4 ovarian 2.78% | SK-OV-3 ovarian -3.1% | OVCAR-3 ovarian -34.5% | HS 578T breast 8.83% | NCI/ADR-RES ovarian -66.3% | BT-549 breast 5.05% | SW-620 colon 8.41% | HCT-116 colon 5.35%

Nc1ccc(Cl)cc1
inactive: MOLT-4 leukemia 94.3% | SR leukemia 102% | RPMI-8226 leukemia 98.9% | OVCAR-8 ovarian 97.4% | OVCAR-5 ovarian 100% | OVCAR-4 ovarian 106% | SK-OV-3 ovarian 92% | IGROV1 ovarian 105% | OVCAR-3 ovarian 112% | HS 578T breast 98.9% | NCI/ADR-RES ovarian 99.5% | T-47D breast 94.6% | MDA-MB-435 melanoma 105% | SW-620 colon 103% | HCT-116 colon 95.9% | HCC-2998 colon 106% | KM12 colon 102%

COc1ccc(/C=C\c2cc(OC)c(OC)c(OC)c2)c(NS(=O)(=O)c2ccc(Cl)cc2)c1O
active: SR leukemia 7.33% | RPMI-8226 leukemia 7.02% | OVCAR-8 ovarian 2.97% | OVCAR-3 ovarian -31.1% | NCI/ADR-RES ovarian -7.04% | MDA-MB-435 melanoma -48% | HCT-116 colon 6.81% | KM12 colon 1.25%
inactive: MOLT-4 leukemia 10.1% | OVCAR-5 ovarian 49.2% | OVCAR-4 ovarian 33.1% | SK-OV-3 ovarian 21.9% | IGROV1 ovarian 30.1% | HS 578T breast 10.9% | BT-549 breast 58.2% | SW-620 colon 27% | MCF7 breast 12.7%

O=C(N/N=C\c1ccc(N(CCCl)CCCl)cc1Cl)c1cccnc1
active: OVCAR-5 ovarian -3.04%
inactive: MOLT-4 leukemia 87.5% | SR leukemia 99.5% | RPMI-8226 leukemia 82.4% | OVCAR-8 ovarian 96% | OVCAR-4 ovarian 53.7% | SK-OV-3 ovarian 95.3% | IGROV1 ovarian 37% | OVCAR-3 ovarian 57.6% | HS 578T breast 119% | NCI/ADR-RES ovarian 86.4% | BT-549 breast 90.7% | MDA-MB-435 melanoma 104% | SW-620 colon 79.2% | MCF7 breast 34.4% | HCT-116 colon 43% | HCC-2998 colon 76.8% | KM12 colon 102%

CC(CO)NC1CCCCC1 (centres undefined)
inactive: MOLT-4 leukemia 98.9% | SR leukemia 104% | RPMI-8226 leukemia 112% | OVCAR-8 ovarian 103% | OVCAR-5 ovarian 102% | OVCAR-4 ovarian 102% | SK-OV-3 ovarian 111% | IGROV1 ovarian 102% | OVCAR-3 ovarian 115% | HS 578T breast 115% | NCI/ADR-RES ovarian 116% | BT-549 breast 106% | MDA-MB-435 melanoma 112% | SW-620 colon 105% | HCT-116 colon 105% | HCC-2998 colon 106% | KM12 colon 114%

COc1ccc(C(=O)c2sc3nc4c(cc3c2N)N2CCC4CC2)cc1OC
inactive: MOLT-4 leukemia 77.3% | SR leukemia 83.4% | RPMI-8226 leukemia 51.4% | OVCAR-8 ovarian 85.7% | OVCAR-5 ovarian 107% | OVCAR-4 ovarian 85.7% | SK-OV-3 ovarian 96.2% | IGROV1 ovarian 104% | OVCAR-3 ovarian 100% | HS 578T breast 100% | NCI/ADR-RES ovarian 79.4% | BT-549 breast 81.5% | MDA-MB-435 melanoma 99.9% | SW-620 colon 126% | HCT-116 colon 86.2% | HCC-2998 colon 109% | KM12 colon 97.7%

ClCCN(CCCl)c1ccc(OCc2ccccc2)cc1
active: SR leukemia -8.12%
inactive: MOLT-4 leukemia 11.7% | RPMI-8226 leukemia 64.8% | OVCAR-8 ovarian 55.8% | OVCAR-5 ovarian 89% | OVCAR-4 ovarian 78.7% | SK-OV-3 ovarian 65.2% | IGROV1 ovarian 76.7% | OVCAR-3 ovarian 78% | HS 578T breast 96.6% | NCI/ADR-RES ovarian 56.7% | BT-549 breast 42.7% | MDA-MB-435 melanoma 75% | SW-620 colon 60.9% | MCF7 breast 31.7% | HCT-116 colon 55.9% | HCC-2998 colon 89.1% | KM12 colon 90.5%

Cc1cc(C)c(CBr)c(C)c1
inactive: MOLT-4 leukemia 96.3% | SR leukemia 107% | RPMI-8226 leukemia 100% | OVCAR-8 ovarian 99.4% | OVCAR-5 ovarian 96.6% | OVCAR-4 ovarian 127% | SK-OV-3 ovarian 104% | IGROV1 ovarian 99.2% | OVCAR-3 ovarian 113% | HS 578T breast 106% | NCI/ADR-RES ovarian 103% | T-47D breast 101% | MDA-MB-435 melanoma 111% | SW-620 colon 103% | MCF7 breast 96.4% | HCT-116 colon 110% | HCC-2998 colon 114% | KM12 colon 105%

NC(CCl)CCl
active: SK-OV-3 ovarian -100% | T-47D breast -100%
inactive: MOLT-4 leukemia 105% | SR leukemia 108% | RPMI-8226 leukemia 99.3% | OVCAR-8 ovarian 100% | OVCAR-5 ovarian 107% | OVCAR-4 ovarian 102% | IGROV1 ovarian 110% | OVCAR-3 ovarian 100% | NCI/ADR-RES ovarian 105% | BT-549 breast 107% | MDA-MB-435 melanoma 89.2% | SW-620 colon 102% | MCF7 breast 96.5% | HCT-116 colon 107% | HCC-2998 colon 101% | KM12 colon 99.5%

Reference: PubChem BioAssay (NCI)
